Assays:
Assay in all cases: DAPPL (digital affinity profiling via proximity ligation, sequencing); 10 mM Tris-HCl pH 7.5, 50 mM NaCl, 1 mM DTT, 4% glycerol, room temperature, 30 min; GST-TFs on glutathione beads, 16-mer random dsDNA library, 0.1% formaldehyde crosslink after washing; high values mean tight binding
FLI1 = target: T1, FLI1 (Homo sapiens, UniProt Q01543 1-452); conditions: protein: recombinant; tags: N-terminal GST; dsDNA, one strand shown
T1 sequence: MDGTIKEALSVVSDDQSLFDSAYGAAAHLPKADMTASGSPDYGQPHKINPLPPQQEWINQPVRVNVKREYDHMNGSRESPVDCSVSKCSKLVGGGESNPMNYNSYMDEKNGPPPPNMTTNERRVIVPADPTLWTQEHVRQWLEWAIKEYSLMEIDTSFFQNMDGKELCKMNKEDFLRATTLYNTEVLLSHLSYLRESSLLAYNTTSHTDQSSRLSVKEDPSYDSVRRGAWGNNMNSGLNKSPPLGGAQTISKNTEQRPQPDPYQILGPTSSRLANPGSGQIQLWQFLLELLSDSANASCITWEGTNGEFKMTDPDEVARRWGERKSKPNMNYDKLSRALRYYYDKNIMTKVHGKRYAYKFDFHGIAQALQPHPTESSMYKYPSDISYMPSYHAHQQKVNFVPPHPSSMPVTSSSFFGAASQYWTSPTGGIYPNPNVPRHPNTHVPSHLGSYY
How it was run: (§1)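 Pools of DNA-barcoded human transcription factors, expressed in yeast as GST fusions on glutathione beads and combined with a tag-only sample, were incubated with 200 nmole of a 16-mer random double-stranded DNA library. Incubation took 30 min at room temperature in Tris/NaCl/DTT/glycerol buffer and was followed by washing, 0.1% formaldehyde crosslinking, proximity ligation (BsaI/T4 ligase, 1 h, 37 °C), PCR amplification and sequencing on an Illumina NextSeq500. Binding signal is the ratio of a hexamer's read frequency for a factor to its frequency for the tag-only sample.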

ELK1 = target: T2, ELK1 (Homo sapiens, UniProt P19419 1-428); conditions: protein: recombinant; tags: N-terminal GST; dsDNA, one strand shown
T2 sequence: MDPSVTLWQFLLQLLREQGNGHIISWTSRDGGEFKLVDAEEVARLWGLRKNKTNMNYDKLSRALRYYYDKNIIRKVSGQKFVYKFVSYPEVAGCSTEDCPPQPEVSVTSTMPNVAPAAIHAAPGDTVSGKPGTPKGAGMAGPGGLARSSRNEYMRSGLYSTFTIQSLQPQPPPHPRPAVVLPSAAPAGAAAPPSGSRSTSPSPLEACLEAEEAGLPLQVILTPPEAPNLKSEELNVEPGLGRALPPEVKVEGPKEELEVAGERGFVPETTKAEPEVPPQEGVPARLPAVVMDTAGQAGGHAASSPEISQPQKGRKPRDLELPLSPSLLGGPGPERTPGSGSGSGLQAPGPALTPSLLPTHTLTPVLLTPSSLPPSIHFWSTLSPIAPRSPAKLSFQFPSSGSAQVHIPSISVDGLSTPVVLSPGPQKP
How it was run: as §1

GABPA = target: T3, GABPA (Homo sapiens, UniProt Q06546 1-454); conditions: protein: recombinant; tags: N-terminal GST; dsDNA, one strand shown
T3 sequence: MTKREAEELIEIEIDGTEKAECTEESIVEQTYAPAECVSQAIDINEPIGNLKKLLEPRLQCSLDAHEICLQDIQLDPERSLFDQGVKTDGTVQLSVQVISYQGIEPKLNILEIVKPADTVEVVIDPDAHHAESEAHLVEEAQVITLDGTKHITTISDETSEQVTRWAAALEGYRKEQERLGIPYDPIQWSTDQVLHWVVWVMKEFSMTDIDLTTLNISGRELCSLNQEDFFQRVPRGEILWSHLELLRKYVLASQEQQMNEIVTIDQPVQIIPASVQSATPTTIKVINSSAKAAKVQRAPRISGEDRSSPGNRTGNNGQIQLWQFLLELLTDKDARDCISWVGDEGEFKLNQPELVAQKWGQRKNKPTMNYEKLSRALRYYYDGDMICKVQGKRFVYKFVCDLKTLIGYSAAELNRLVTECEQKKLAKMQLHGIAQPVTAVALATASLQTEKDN
How it was run: as §1

ERG = target: T4, ERG (Homo sapiens, UniProt P11308 1-479); conditions: protein: recombinant; tags: N-terminal GST; dsDNA, one strand shown
T4 sequence: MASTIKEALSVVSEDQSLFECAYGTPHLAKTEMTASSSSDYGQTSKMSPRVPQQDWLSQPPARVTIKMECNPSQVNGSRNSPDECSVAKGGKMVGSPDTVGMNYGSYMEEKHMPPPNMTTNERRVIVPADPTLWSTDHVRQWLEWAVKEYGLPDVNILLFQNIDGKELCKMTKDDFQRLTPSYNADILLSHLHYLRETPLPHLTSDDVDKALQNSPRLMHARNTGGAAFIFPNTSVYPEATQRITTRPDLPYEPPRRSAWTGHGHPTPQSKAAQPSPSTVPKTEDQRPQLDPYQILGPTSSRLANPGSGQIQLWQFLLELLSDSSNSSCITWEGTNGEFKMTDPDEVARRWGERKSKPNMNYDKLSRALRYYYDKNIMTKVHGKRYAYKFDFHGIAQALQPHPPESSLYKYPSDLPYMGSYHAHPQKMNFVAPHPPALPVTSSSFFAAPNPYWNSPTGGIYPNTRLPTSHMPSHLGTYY
How it was run: as §1

ELF1 = ELF1 (Homo sapiens, UniProt P32519 1-619); conditions: protein: recombinant; tags: N-terminal GST; dsDNA, one strand shown
How it was run: as §1

EHF = target: T5, EHF (Homo sapiens, UniProt Q9NZC4 1-300); conditions: protein: recombinant; tags: N-terminal GST; dsDNA, one strand shown
T5 sequence: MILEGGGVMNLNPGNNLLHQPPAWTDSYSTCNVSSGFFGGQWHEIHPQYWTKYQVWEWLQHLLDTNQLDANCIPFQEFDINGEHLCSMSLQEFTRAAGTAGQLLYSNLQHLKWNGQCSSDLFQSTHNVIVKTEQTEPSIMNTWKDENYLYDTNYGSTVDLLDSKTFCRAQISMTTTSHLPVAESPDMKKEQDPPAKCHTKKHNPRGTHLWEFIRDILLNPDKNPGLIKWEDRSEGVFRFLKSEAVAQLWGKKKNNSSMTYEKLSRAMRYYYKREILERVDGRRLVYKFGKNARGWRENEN
How it was run: as §1

SPI1 = SPI1 (Homo sapiens, UniProt P17947 1-270); conditions: protein: recombinant; tags: N-terminal GST; dsDNA, one strand shown
How it was run: as §1

SPIB = SPIB (Homo sapiens, UniProt Q01892 1-262); conditions: protein: recombinant; tags: N-terminal GST; dsDNA, one strand shown
How it was run: as §1

ELK3 = target: T6, ELK3 (Homo sapiens, UniProt P41970 1-407); conditions: protein: recombinant; tags: N-terminal GST; dsDNA, one strand shown
T6 sequence: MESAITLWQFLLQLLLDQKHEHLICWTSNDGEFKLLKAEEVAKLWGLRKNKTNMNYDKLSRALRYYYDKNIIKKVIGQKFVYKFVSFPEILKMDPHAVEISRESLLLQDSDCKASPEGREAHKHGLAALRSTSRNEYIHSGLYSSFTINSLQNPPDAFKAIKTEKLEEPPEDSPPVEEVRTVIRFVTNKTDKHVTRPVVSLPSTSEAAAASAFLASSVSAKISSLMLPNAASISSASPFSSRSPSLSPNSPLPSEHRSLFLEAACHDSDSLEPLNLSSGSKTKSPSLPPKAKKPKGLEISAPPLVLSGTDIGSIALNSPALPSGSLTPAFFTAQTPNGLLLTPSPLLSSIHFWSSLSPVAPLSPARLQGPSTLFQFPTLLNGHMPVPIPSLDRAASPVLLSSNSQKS
How it was run: as §1

FEV = target: T7, FEV (Homo sapiens, UniProt Q99581 1-238); conditions: protein: recombinant; tags: N-terminal GST; dsDNA, one strand shown
T7 sequence: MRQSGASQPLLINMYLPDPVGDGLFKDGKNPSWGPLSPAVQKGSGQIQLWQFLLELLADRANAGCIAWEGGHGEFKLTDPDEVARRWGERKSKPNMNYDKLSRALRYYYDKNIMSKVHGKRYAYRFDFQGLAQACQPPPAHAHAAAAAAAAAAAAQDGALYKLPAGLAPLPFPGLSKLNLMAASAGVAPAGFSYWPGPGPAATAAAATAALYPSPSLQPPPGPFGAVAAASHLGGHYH
How it was run: as §1

ETV5 = ETV5 (Homo sapiens, UniProt P41161 1-510); conditions: protein: recombinant; tags: N-terminal GST; dsDNA, one strand shown
How it was run: as §1

HSF1 = HSF1 (Homo sapiens, UniProt Q00613 1-529); conditions: protein: recombinant; tags: N-terminal GST; chain copies: 3; dsDNA, one strand shown
How it was run: as §1

SPIC = target: T8, SPIC (Homo sapiens, UniProt Q8N5J4 1-248); conditions: protein: recombinant; tags: N-terminal GST; dsDNA, one strand shown
T8 sequence: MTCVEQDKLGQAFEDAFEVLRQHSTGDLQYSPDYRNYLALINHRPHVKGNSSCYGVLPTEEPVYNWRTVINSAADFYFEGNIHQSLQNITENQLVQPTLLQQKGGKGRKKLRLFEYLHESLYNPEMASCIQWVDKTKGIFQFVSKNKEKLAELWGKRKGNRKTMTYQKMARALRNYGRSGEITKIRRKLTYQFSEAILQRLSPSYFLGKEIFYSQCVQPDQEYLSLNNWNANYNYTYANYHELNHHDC
How it was run: as §1

ELF4 = ELF4 (Homo sapiens, UniProt Q99607 1-663); conditions: protein: recombinant; tags: N-terminal GST; dsDNA, one strand shown
How it was run: as §1

ELK4 = target: T9, ELK4 (Homo sapiens, UniProt P28324-2 1-405); conditions: protein: recombinant; tags: N-terminal GST; dsDNA, one strand shown
T9 sequence: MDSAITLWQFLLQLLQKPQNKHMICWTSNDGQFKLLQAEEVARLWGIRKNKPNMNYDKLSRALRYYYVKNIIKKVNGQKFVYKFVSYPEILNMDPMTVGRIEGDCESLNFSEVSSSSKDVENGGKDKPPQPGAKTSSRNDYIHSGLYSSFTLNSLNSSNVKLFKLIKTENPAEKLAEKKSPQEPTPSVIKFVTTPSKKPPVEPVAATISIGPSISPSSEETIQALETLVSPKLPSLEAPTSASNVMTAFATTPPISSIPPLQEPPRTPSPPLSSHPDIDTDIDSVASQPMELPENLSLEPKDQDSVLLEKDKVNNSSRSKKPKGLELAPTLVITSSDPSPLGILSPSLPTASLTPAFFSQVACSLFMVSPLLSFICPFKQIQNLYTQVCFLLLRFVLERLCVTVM
How it was run: as §1

ETV2 = target: T10, ETV2 (Homo sapiens, UniProt O00321 1-342); conditions: protein: recombinant; tags: N-terminal GST; dsDNA, one strand shown
T10 sequence: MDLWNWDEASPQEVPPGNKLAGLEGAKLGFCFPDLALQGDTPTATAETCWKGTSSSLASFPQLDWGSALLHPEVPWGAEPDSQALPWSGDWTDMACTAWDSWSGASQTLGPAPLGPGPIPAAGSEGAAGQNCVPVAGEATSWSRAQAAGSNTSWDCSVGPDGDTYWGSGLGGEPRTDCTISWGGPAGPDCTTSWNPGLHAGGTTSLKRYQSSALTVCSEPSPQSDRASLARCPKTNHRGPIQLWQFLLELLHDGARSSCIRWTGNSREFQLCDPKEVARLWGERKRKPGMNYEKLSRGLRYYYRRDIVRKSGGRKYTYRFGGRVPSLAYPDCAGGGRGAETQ
How it was run: as §1

ELF3 = target: T11, ELF3 (Homo sapiens, UniProt P78545 1-371); conditions: protein: recombinant; tags: N-terminal GST; dsDNA, one strand shown
T11 sequence: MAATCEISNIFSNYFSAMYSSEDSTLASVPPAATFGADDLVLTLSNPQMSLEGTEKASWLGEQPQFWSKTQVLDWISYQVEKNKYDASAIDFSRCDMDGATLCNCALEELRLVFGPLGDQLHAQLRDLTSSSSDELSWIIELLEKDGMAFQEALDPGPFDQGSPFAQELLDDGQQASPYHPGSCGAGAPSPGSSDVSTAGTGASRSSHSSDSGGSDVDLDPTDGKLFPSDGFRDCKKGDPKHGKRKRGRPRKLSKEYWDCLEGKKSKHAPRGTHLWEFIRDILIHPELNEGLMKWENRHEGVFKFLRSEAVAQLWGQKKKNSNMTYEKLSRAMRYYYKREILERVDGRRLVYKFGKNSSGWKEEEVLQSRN
How it was run: as §1

CRX = CRX (Homo sapiens, UniProt O43186 1-299); conditions: protein: recombinant; tags: N-terminal GST; dsDNA, one strand shown
How it was run: as §1

ETV1 = ETV1 (Homo sapiens, UniProt P50549 1-477); conditions: protein: recombinant; tags: N-terminal GST; dsDNA, one strand shown
How it was run: as §1

Chain of ELF4 (Q99607 whole entry): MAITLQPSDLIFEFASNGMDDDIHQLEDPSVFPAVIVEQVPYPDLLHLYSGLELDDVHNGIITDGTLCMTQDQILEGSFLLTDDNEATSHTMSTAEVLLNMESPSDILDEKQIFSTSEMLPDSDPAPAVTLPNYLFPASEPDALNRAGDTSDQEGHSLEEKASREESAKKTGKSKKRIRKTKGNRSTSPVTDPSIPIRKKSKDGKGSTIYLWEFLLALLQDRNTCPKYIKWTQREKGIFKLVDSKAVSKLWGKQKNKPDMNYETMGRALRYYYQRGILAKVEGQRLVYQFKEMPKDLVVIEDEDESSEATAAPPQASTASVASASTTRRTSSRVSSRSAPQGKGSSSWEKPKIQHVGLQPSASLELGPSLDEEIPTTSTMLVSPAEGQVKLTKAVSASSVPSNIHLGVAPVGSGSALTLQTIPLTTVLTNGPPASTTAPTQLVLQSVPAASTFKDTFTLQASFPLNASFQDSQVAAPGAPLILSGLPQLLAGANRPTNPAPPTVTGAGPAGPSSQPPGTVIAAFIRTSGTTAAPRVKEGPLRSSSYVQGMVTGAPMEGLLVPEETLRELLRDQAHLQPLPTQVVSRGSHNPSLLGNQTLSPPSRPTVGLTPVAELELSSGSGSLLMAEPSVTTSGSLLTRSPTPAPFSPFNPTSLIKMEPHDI
Chain of ELF1 (P32519 whole entry): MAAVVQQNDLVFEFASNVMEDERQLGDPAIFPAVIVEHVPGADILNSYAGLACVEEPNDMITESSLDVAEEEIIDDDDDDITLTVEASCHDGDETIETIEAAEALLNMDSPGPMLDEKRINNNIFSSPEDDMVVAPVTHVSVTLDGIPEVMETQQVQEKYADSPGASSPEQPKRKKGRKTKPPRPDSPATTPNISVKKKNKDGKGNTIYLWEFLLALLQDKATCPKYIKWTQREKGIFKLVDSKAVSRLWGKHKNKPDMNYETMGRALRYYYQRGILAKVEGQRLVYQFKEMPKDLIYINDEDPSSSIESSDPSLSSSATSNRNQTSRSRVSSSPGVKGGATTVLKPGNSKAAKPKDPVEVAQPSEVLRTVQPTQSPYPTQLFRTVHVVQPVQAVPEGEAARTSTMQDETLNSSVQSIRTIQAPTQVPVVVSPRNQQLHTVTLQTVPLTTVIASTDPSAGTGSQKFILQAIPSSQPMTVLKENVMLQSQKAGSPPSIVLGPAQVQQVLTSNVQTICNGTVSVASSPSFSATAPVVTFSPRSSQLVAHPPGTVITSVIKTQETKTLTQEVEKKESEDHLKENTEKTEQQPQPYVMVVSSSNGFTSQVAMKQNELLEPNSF
Chain of SPIB (Q01892 whole entry): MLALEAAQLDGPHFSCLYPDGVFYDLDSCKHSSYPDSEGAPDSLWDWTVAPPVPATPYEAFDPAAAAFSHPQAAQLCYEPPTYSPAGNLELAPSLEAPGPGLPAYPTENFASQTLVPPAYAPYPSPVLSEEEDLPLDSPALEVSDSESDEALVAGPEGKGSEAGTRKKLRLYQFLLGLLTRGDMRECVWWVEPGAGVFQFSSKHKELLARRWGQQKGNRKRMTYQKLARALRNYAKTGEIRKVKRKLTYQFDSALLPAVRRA
Chain of ETV5 (P41161 whole entry): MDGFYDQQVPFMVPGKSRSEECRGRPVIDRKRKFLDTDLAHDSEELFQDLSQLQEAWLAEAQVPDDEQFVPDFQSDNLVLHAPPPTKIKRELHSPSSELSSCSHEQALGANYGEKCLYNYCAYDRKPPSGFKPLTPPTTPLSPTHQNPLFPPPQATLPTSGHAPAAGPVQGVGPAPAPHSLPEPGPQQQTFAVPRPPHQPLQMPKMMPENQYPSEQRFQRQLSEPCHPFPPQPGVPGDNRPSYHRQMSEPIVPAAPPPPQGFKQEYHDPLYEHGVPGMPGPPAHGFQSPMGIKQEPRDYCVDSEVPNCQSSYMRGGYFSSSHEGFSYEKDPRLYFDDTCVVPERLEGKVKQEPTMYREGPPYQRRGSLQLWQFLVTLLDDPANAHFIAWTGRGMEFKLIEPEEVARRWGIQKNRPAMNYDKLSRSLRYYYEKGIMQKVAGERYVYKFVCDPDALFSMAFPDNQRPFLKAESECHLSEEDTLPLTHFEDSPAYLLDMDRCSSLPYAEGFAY
Chain of CRX (O43186 whole entry): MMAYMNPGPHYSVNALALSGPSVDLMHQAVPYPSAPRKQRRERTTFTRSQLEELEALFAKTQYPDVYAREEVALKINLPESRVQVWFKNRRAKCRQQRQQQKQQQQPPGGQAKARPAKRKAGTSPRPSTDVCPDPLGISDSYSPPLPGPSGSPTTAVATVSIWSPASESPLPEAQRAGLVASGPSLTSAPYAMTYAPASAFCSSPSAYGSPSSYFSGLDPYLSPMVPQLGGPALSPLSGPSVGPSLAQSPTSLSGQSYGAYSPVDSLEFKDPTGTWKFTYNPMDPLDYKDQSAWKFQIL
Chain of HSF1 (Q00613 whole entry): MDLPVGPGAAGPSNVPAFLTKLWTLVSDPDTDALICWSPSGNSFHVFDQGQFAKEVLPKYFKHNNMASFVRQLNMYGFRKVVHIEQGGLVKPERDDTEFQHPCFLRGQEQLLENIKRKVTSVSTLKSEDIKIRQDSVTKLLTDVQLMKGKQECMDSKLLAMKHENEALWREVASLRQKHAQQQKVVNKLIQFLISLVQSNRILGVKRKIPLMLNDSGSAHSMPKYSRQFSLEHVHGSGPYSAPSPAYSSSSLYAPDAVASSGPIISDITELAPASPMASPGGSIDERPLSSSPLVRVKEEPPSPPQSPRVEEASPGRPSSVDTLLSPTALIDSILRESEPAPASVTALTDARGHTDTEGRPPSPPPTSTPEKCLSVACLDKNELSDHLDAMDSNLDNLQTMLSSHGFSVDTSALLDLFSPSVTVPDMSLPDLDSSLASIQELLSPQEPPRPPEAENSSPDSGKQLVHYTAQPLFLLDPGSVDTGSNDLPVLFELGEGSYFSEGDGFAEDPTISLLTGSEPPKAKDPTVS
Chain of ETV1 (P50549 whole entry): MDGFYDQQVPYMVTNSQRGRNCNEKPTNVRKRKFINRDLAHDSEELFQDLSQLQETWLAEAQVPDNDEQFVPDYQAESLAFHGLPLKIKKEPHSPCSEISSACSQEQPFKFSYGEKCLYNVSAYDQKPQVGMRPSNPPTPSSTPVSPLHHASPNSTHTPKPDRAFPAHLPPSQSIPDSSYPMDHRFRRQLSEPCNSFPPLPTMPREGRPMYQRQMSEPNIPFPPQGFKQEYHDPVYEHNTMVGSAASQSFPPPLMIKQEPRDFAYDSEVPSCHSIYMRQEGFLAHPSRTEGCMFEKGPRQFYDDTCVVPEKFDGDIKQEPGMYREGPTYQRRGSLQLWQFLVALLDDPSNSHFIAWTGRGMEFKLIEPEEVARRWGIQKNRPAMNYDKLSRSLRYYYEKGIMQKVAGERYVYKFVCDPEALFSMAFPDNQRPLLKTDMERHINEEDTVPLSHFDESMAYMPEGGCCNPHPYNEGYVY

## ATTGAC
FLI1
  binding signal: 1.18 fold enrichment (6-mer frequency, TF over GST control)
ELK1
  binding signal: 1.21 fold enrichment (6-mer frequency, TF over GST control)
GABPA
  binding signal: 1.22 fold enrichment (6-mer frequency, TF over GST control)
ERG
  binding signal: 1.19 fold enrichment (6-mer frequency, TF over GST control)
ELF1
  binding signal: 1.19 fold enrichment (6-mer frequency, TF over GST control)
EHF
  binding signal: 1.22 fold enrichment (6-mer frequency, TF over GST control)
SPI1
  binding signal: 1.14 fold enrichment (6-mer frequency, TF over GST control)
SPIB
  binding signal: 1.2 fold enrichment (6-mer frequency, TF over GST control)
ELK3
  binding signal: 1.16 fold enrichment (6-mer frequency, TF over GST control)
FEV
  binding signal: 1.18 fold enrichment (6-mer frequency, TF over GST control)
ETV5
  binding signal: 1.17 fold enrichment (6-mer frequency, TF over GST control)
HSF1
  binding signal: 1.01 fold enrichment (6-mer frequency, TF over GST control)
SPIC
  binding signal: 1.11 fold enrichment (6-mer frequency, TF over GST control)
ELF4
  binding signal: 1.15 fold enrichment (6-mer frequency, TF over GST control)
ELK4
  binding signal: 1.34 fold enrichment (6-mer frequency, TF over GST control)
ETV2
  binding signal: 1.38 fold enrichment (6-mer frequency, TF over GST control)
ELF3
  binding signal: 1.19 fold enrichment (6-mer frequency, TF over GST control)
CRX
  binding signal: 1.11 fold enrichment (6-mer frequency, TF over GST control)
ETV1
  binding signal: 1.1 fold enrichment (6-mer frequency, TF over GST control)

— paper PMC7862700, “An all-to-all approach to the identification of sequence-specific readers for epigenetic DNA modifications on cytosine”
